Screening data: PubChem, National Center for Advancing Translational Sciences (NCATS)
ATXN2 expr inh: Primary qHTS for Inhibitors of ATXN expression; Potency, µM (series often up to 57 µM), for inactives: at the top dose activity change, negative = inhibition, actives largely listed as inhibitors; actives 0.72% (n = 360,000); HEK-293 ATXN2-luciferase reporter, luminescence, 24 h; also: % is scaled to controls: 0 for no effect and ±100 for the full control effect; nearly all actives have a fitted effect of over 55% in size
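ATXN2-luciferase reporter cells (luciferase flanked by upstream and downstream ATXN2 gene portions) were treated 24 h at 37 °C with compounds at up to 57 uM. SteadyGlo luminescence gave expression; GF-AFC fluorescence gave viability.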
KB-3-1 tox: qHTS assay for MDR1-selective chemotherapeutics: Primary screen using the parental adenocarcinoma cell KB-3-1 | KB-3-1 viability, CellTiter-Glo ATP luminescence, 72 h | Potency, µM (doses to about 46.1 µM), most hits filed as cytotoxic | actives 1.4% (n = 400,000); also: % is scaled to controls: 0 for no effect and ±100 for the full control effect; nearly all actives have a fitted effect of over 60% in size
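Cytotoxicity in the drug-sensitive parental line KB-3-1 was scored as loss of CellTiter-Glo luminescence following 72 h incubation with compound. Values come from curve fitting of normalized concentration-response data.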
KB-V1 cytotox: qHTS assay for MDR1-selective chemotherapeutics: Primary screen using the drug-selected MDR subline cells KB-V1. KB-V1 MDR cells viability, CellTiter-Glo, 72 h. actives 3.4% (n = 400,000). Potency, µM (doses to about 46.1 µM), most hits filed as cytotoxic; also: % is scaled to controls: 0 for no effect and ±100 for the full control effect; nearly all actives have a fitted effect of over 60% in size
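qHTS viability screen in drug-selected KB-V1 MDR cells: 72 h compound treatment at 37 degrees C, ATP luminescence end point.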
HepG2 viability: qHTS for Inhibitors of TGF-b: Cytotox Counterscreen. HepG2 CAGA-GFP viability, ATP luminescence, 18 h. Potency, µM (titrated, usually from 46.1 µM), without a hit: at the highest dose activity change, negative = cytotoxicity, usual class: cytotoxic. actives 0.76% (n = 410,000)
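CellTiter-Glo luminescence gave cytotoxicity after 18 hours at 37 degrees C. The cells were HepG2 CAGA-GFP in 1% FBS DMEM, stimulated with 500 pg/mL TGF-beta after compound addition. %Activity was normalised to no-cell wells (complete cell-killing) and DMSO (no toxicity), and curves were fitted and classified.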
S2 tox: Viability Counterscreen for Primary qHTS for Inhibitors of ATXN expression | S2 cells (HEK-293 line with an ATXN2-luciferase reporter) viability, CellTiter-Fluor protease fluorescence, 24 h | Potency, µM (series often up to 56.7 µM), usual class: cytotoxic | actives 0.49% (n = 400,000) | AID 651635, 2014; also: nearly all actives have a fitted effect of over 40% in size
TGFb inhibitor: qHTS for Inhibitors of TGF-b; actives 1.2% (n = 410,000); HepG2 CAGA-GFP TGF-b/SMAD3 reporter, GFP fluorescence, 18 h; TGF-beta stimulated, 500 pg/mL final; Potency, µM (titrated, usually from 46.1 µM), for inactives: at the top dose activity, negative = inhibition, hits mostly inhibitors; AID 588855, 2011; also: % is scaled to controls: 0 for no effect and ±100 for the full control effect; nearly all actives have a fitted effect of over 65% in size
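HEPG2 CAGA-GFP cells (1000/well, DMEM with 1% FBS) were pre-incubated 2 h at 37 degrees C, given compound by pin tool, then stimulated with TGF-beta at 500 pg/mL final for 18 h before per-cell GFP fluorescence imaging.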
* hit, by the source's call; i = inactive; ? = inconclusive; / = no result given; ! = a repeat was not active; [ ] = dose if it differs, or a comment. Rows were chosen to be rich in hits. Some 5.9% of all compounds tested hit in one or more screens of this group. Calls follow the shape of the dose curve; as a rule, active = well fitted curve in the direction sought with a large enough effect; inconclusive = small, poorly fitted or top-dose-only effect, or another doubt; inactive = no such curve, though single readings can be large; an effect the other way counts as inactive or inconclusive. Potency is read from the fitted curve at half-maximal effect.

SMILES	ATXN2 expr inh	KB-3-1 tox	KB-V1 cytotox	HepG2 viability	S2 tox	TGFb inhibitor
CC(O)C1C=CC=CC(=O)OC2CC3OC4C5OC5(C)CCC4(COC(=O)C4OC4(C)C(O)CO1)C2(C)C31CO1 (stereo unspecified)	?	0.206µM*	10.3µM*	7.0%	0.0067µM*	0.251µM*
COc1nc2ccccc2c(=O)n1-c1ccc(Cl)cc1	6.9%	i	i	0.4%	i	-5.5%
CCC(=NCCc1c[nH]c2ccccc12)c1c(O)n(C)c(=O)n(C)c1=O	-12.4%	?	?	-24.1%	i	13.3%
CC(=O)[C@H]1CC[C@H]2[C@@H]3CCC4=CC(=O)CC[C@]4(C)[C@H]3CC[C@]12C	?	13µM*!	5.8µM*!	2.0%	?	5.0%
O=C1NCCN(Cc2cccc(Oc3ccccc3)c2)C1CC(=O)N1CCCCC1 (stereo unspecified)	1.5%	/	/	-25.7%	?	?
COc1ccc(-c2nn3c(=O)cc(CN4CCN(S(=O)(=O)c5ccc(C)cc5)CC4)nc3s2)cc1	3.5%	i	i	-4.5%	?	-22.0%
COC(=O)C1=C(C(=O)OC)C2c3ccccc3C1c1ccccc12	7.2%	i	14.6µM*	-3.0%	i	-8.7%
CCCCC[C@@H]1CCCCC[C@@H](O)C[C@@H](O)[C@H](O)/C=C/C(=O)O1	0.6%	i	i	/	i	/
Nc1nonc1C(=O)N/N=C/c1ccc([N+](=O)[O-])o1	-15.1%[11.3 µM]	i	i	-90.2%	i	15.8µM*
COc1cc(/C=C(/C)[N+](=O)[O-])ccc1OCc1ccccc1Cl	25.1µM*	?	?	7.94µM*	31.6µM*	5.01µM*
C1=NCCc2c1[nH]c1ccccc21	?	?	16.4µM*	-36.0%	i	?
C[C@@H]1CN([C@@H](C)CO)C(=O)CCCn2nncc2CO[C@@H]1CN(C)C(=O)Nc1ccc(N2CCCCC2)cc1	11.3%	i	i	8.8%	i	2.4%
CCN(C(=O)Cn1c(=O)oc2cc(S(=O)(=O)N3CCCCCC3)ccc21)c1cccc(C)c1	/	/	/	-33.6%	/	/
CN(C)C(=O)Oc1c(Cl)cc(Cl)c2ccccc12	-15.5%	i	i	-7.9%	i	30.7%
O=C(O)C(=O)c1cn(Cc2ccccc2)c2ccc(-c3ccc(OC(F)(F)F)cc3)cc12	-7.1%	/	/	/	/	/
Cc1oc(-c2ccc(Cl)cc2)nc1CN1C(=O)CN=C(c2ccccc2)c2ccccc21	?	i	i	-94.3%	?	20µM*
CSc1cccc(CNC(=O)C2CCC(=O)N(Cc3cccc(C(F)(F)F)c3)C2)c1 (stereo unspecified)	2.5%	i	i	-9.7%	i	?
CC(=O)c1cn(Cc2ccccc2C#N)c2ccccc12	/	?	1.84µM*	-10.2%	i	-21.4%
O=c1[nH]c(=S)[nH]c(O)c1/C=C1/C=c2ccccc2=N1	-13.6%	?	i	-42.0%	i	12.6µM*
O=C(CC1CCCCC1)N1CCC(c2nc(-c3ccc(S(=O)(=O)N4CCCC4)cc3)no2)CC1	?	i	14.6µM*	-4.4%	?	-5.0%
CCCCn1c(=O)c(C(=O)Nc2ccccc2C)c(O)c2ccccc21	21.5%	i	i	14.5%	i	7.0%
O=P(OC1CCCCC1)(OC1CCCCC1)C(O)c1c(Cl)cccc1Cl (stereo unspecified)	-2.8%	?	18.4µM*	-50.5%	i	-20.7%
CC(=O)OC1C(=O)OCC23CCC4(C)OC4C2OC2CC(OC(=O)C=CC=CC(=O)OCCC1C)C3(C)C21CO1 (stereo unspecified)	?	0.184µM*	0.366µM*	-25.6%	0.0299µM*	-63.0%
Cc1cc(OC(=O)N(C)C)nc(SCc2c(Cl)cccc2Cl)n1	/	?	?	8.91µM*	i	-26.8%
COC(=O)C(Cc1ccc(N(CCCl)CCCl)cc1)N=Cc1ccccc1O (stereo unspecified)	3.16µM*	?	i	-51.5%	11.2µM*	?
